# In PubChem BioAssay:
# Experiment: basal RPMI8226 mitochondrial membrane potential changes, profiling panel, cell-based, JC-1 fluorescence, 24 h, 100 nL compound (AID 1169); also: test concentration not given here
# Conditions: RPMI8226 myeloma, JC-1 mitochondrial potential fluorescence, higher = more signal
row,SMILES,z-score
1,CC1CC/C=C\[C@H]2OC34C=CCN(c5ccc6ccccc6c5)C(=O)[C@H]3N(CCCCCO)C(=O)[C@@H]4C2C(=O)O1 (stereo not given in full),1.1
2,CN1C(=O)C2C=CC(C(O)C(C)(C)C)N(Nc3ccccc3)C2C1=O (stereo not given),-0.476
3,Cc1ccc(S[C@]2(C(=O)NCCCN(C)C)CC(=O)N(Cc3ccccc3)[C@@H]2c2ccc(CO)cc2)cc1,-0.718
4,O=C1O[C@H](c2ccccc2)[C@H](c2ccccc2)N2[C@H]1[C@@H](C(=O)NC[C@H](O)c1ccccc1)[C@]1(C(=O)Nc3ccc(C#CC4=CCCCC4)cc31)[C@H]2c1ccc(O)cc1,-0.87
5,O=C(CS)NCCCCCNC(=O)[C@H]1C[C@H]2C(=O)N[C@@H](Cc3ccccc3)C(=O)N2[C@H]1c1cccc(OCCO)c1,-0.736
6,CCCC[C@H]1OB(O)C[C@H]2C1=C(COc1ccccc1)C[C@H]1C(=O)N(Cc3ccccc3)C(=O)[C@H]12,-0.163
7,O=c1cccc(-c2cccc3ccccc23)o1,0.608
8,CCCCCN1CC=CC23O[C@@H]4C=CCCOC(=O)C4[C@H]2C(=O)N(CCCO)[C@@H]3C1=O (stereo not given in full),-0.606
9,CS(=O)(=O)CCOC(=O)C1=CC(c2ccc(CO)cc2)=CC(c2cccs2)N(Cc2cccc(OC(F)(F)F)c2)C=C1C(=O)OCCS(C)(=O)=O (stereo not given),-0.722
10,C#C[C@H](O[Si](C#CCCCCCC)(C(C)C)C(C)C)c1ccccc1,0.179
11,COc1ccc([Si](C)(C)[C@@H]2[C@@H](CCO)O[C@]3(C(=O)N(Cc4ccccc4)c4ccc(N(C=O)c5ccccc5)cc43)[C@H]2C)cc1,-0.858
12,C=C(COC)C(=O)CC[C@H](OC(=O)c1cccnc1)c1ccccc1OCCO,-0.706
13,C=CCC(OC(C)=O)[C@@H]1[C@@H](N(Cc2cc3ccccc3o2)C(=O)c2ccc(C)cc2)c2cc(OCCCO)ccc2N1C(=O)c1ccc(-c2ccccc2)cc1 (stereo not given in full),0.614
14,NC(=O)[C@]1(Cc2ccccc2)N=C(c2ccc(OCCCO)cc2)O[C@@H]1c1ccccc1,-0.775
15,[N-]=[N+]=NCc1ccccc1C[C@]1(C(=O)NCCN2CCOCC2)N=C(c2ccc(OCCCO)cc2)O[C@H]1c1ccccc1CN=[N+]=[N-],-0.784
16,CCOC(=O)C1=CC[C@@H](c2cccc(Cl)c2)N(S(=O)(=O)c2ccc(C)cc2)[C@H]1c1ccc(C#N)cc1,-0.62
17,O=c1cccc(-c2ccccc2)o1,0.826
18,CC(=O)NCCCC[C@@H]1NC(=O)[C@@H]2C[C@H](C(=O)NCc3ccc(F)cc3)[C@H](c3ccc(O)cc3)N2C1=O,0.0286

row,SMILES,z-score
1,O=C1OCCC=C[C@H]2OC34C=CCN(c5ccc6ccccc6c5)C(=O)[C@H]3N(CCCCCCO)C(=O)[C@@H]4C12 (stereo not given in full),-0.00773
2,O=C1OCCC/C=C\[C@H]2OC34C=CCN(Cn5nnc6ccccc65)C(=O)[C@H]3N(CCCO)C(=O)[C@@H]4C12 (stereo not given in full),-0.0773
3,CC(C)OC(=O)C1=CCC(c2cccc(Cl)c2)O1 (stereo not given),0.923
4,O=C1[C@H]2C=C(Br)[C@H](C[C@@H]2OCCOCCO)[C@@]12CO2,0.406
5,O=c1cccc(-c2ccc3ccccc3c2)o1,0.463
6,CCCCCCCCCCC(O)C1C=CC2C(=O)N(c3ccccc3)C(=O)C2N1Nc1ccc([N+](=O)[O-])cc1 (stereo not given),-1.13
7,CN1C(=O)C2C=CC(C(O)c3ccccc3)N(NC(=O)OC(C)(C)C)C2C1=O (stereo not given),-0.306
8,CN(C)CCCC[C@@H]1NC(=O)[C@@H]2C[C@H](C(=O)NCCCCCCN)[C@H](c3ccc(O)cc3)N2C1=O,0.576
9,CCOC(=O)C[C@H]1[C@H](OC(=O)c2cc3ccccc3oc2=O)[C@@H](NC(=O)c2ccc3ccccc3c2)c2cc(OCCCO)ccc2N1C(=O)c1ccccc1,0.416
10,COc1ccc([Si](C)(C)[C@@H]2[C@@H](CCO)O[C@]3(C(=O)N(Cc4ccc(N5C(=O)c6cccc7cccc5c67)cc4)c4ccccc43)[C@H]2C)cc1,-1.11
11,O=C(NCC(O)CO)[C@@]1(Cc2ccccc2)COC(c2ccc(OCCCO)cc2)=N1 (stereo not given in full),-0.805
12,CC(C)(C)OC(=O)CC[C@]1(C(=O)NCC(O)CO)N=C(c2ccc(OCCCO)cc2)O[C@H]1c1ccccc1CN=[N+]=[N-] (stereo not given in full),0.574
13,C=C(/C(=C/C[C@@H](OC(C)=O)c1ccc(CO)o1)c1cnc2ccccc2c1)C(C)C,-0.292
14,O=C1O[C@H](c2ccccc2)[C@H](c2ccccc2)N2[C@H]1[C@@H](C(=O)NC[C@H](O)c1ccccc1)[C@]1(C(=O)Nc3ccc(C#CC4(O)CCCCCC4)cc31)[C@H]2c1ccccc1OCCO,-0.99
15,O=C1C[C@@](C(=O)O)(c2ccc([N+](=O)[O-])cc2)[C@@H](c2ccc(CO)cc2I)N1C1CCCCC1,-0.826
16,COc1ccc(CCNC(=O)[C@@]2(C)c3ccccc3C(=O)N(Cc3ccccc3)[C@H]2c2ccc(CO)cc2)cc1,-0.0556
17,CC1CC/C=C\[C@H]2OC34C=CCN(Cn5nnc6ccccc65)C(=O)[C@H]3N(CCCO)C(=O)[C@@H]4C2C(=O)O1 (stereo not given in full),0.0216
